Shown are actives, neighbours in structure and some others; about 0.99% of the full set was active somewhere.
TRPML1 blocker – human mucolipin-1 channel inhibition; Q9GZU1; TRPML1-inducible cells, Ca2+ dye fluorescence, FDSS; active compounds read low; inhibition of EC80 agonist-evoked calcium signal; activity change, negative = inhibition, % (concentration not given with the values); hit rate 0.02% among 390,000; in the data active = activity change below about -50%; inconclusive = between about -30% and that limit;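 also: stimulus is agonist 54-4 at its EC80 concentration; % is scaled to controls: 0 for no effect and ±100 for the full control effect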
Target sequence (Q9GZU1 whole entry, looked up): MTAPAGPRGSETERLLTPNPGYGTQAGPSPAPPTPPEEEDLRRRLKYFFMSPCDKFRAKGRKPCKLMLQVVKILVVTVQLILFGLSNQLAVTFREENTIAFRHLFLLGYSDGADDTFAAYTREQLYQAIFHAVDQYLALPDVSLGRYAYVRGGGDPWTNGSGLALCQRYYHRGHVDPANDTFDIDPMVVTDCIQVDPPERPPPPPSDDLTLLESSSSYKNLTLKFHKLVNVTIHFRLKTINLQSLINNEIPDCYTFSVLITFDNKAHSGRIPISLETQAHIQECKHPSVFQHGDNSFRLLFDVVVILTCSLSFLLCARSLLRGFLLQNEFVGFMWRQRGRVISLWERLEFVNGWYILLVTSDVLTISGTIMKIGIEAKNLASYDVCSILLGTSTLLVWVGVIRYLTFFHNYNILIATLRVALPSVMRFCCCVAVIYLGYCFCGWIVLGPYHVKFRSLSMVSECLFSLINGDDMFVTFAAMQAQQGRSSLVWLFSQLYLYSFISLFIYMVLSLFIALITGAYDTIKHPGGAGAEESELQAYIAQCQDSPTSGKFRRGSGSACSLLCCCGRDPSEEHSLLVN
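TRPML1-DL cells, Tet-induced overnight (~16 h, 37 °C) at 1,500 cells/well, were loaded with Ca8 no-wash dye plus quencher for 45-90 min at room temperature. Compounds were pinned during FDSS kinetic reading; agonist 54-4 at EC80 (4 uM final) then added.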
TRPV1 ag – activates the human vanilloid receptor TRPV1; TRPV1-expressing cells, Fluo-8 calcium influx, agonist mode; Q8NER1; hit rate 0.19% among 320,000; activation, % at 8.33 µM; in the data active = activation above about 80%; inconclusive = between about 30% and that limit; also: 0% is about no effect
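TRPV1-expressing cells were cultured overnight at 35.5C and loaded with Fluo-8 calcium dye for 40 to 90 min at room temperature. After a 10 s baseline, compound was added and calcium influx was read kinetically for 3 min (ex 480/em 520 nm).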
TRHR enhancer-1 – allosterically enhances the human TRH receptor; TRHR cells, fluo-8 calcium fluorescence, EC20 TRH enhancement; enhancement, % at 2 µM; hit rate 0.66% among 360,000; AID 493056; in the data active = enhancement above about 30%; also: 0% is about no effect
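Enhancer read-out: after compound pinning and an initial kinetic agonist-mode read, an EC20 of TRH (10 nM final) was injected and fluo-8 calcium signal (Ex 480/Em 530) followed at 1 s/cycle for 100 cycles in TRHR-expressing cells.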
TRHR agonist-1 – activates the human TRH receptor; TRHR cells, calcium flux fluo-8, FDSS agonist mode; activation, % at 2 µM; hit rate 0.18% among 360,000; AID 493084; in the data active = activation above about 30%; also: 0% is about no effect
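Read-out: compound-evoked intracellular calcium rise in TRHR cells, fluo-8 dye, kinetic FDSS fluorescence at 1 s/cycle following a 10-cycle baseline. Cells cultured overnight before dye loading (30 min–1.5 h, RT).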
TRPV1 potentiator – potentiators of human vanilloid receptor 1 (TRPV1); hit rate 0.02% among 320,000; potentiation, % at 8.33 µM; Q8NER1; TRPV1-expressing cells, Fluo-8 calcium influx, capsaicin EC20 potentiation; in the data active = potentiation above about 80%; inconclusive = between about 30% and that limit; also: 0% is about no effect
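Cells expressing TRPV1 were dye-loaded with Fluo-8 and read kinetically: 10 s baseline, 3 min after compound (agonist portion), then 2 min after EC20 capsaicin (allosteric enhancer portion). Calcium-bound dye fluorescence at 480/520 nm.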
TRPML1 ag – activates the human TRPML1 channel; Q9GZU1; TRPML1-expressing cells, Ca2+ dye fluorescence, FDSS; activation, % (test concentration not listed); hit rate 0.12% among 410,000; AID 624414; in the data active = activation above about 50%; inconclusive = mostly about 30% to 49%; also: 0% is about no effect
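Calcium fluorescence on an FDSS kinetic reader gave the read-out. Tet-induced TRPML1-DL cells were plated overnight, dye-loaded (Ca8 with quencher, 45-90 min, room temperature, dark), then read 110 s after compound addition, and again 110 s after 4uM final 54-4 (EC80).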
TRHR enhancer-2 – human TRH receptor allosteric enhancement confirmation; AID 493076; 970 tested, under 10 active; activity change, negative = inhibition, % at 46.1 µM; shares compounds with TRHR enhancer-1; TRH receptor cell assay, enhancer confirmation qHTS;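 also: compound effect scored on response to added TRH at EC20 of 10 nM; 0% is about no effect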
TRHR agonist-2 – confirmation of human TRH receptor agonists | hit rate 8% among 970 | shares compounds with TRHR enhancer-1 | AID 493078 | TRHR-expressing cells, agonist activation read-out | Potency, µM (titrated, usually from 46.1 µM), for inactives: at the highest dose activation, actives largely listed as activators; also: potency is read from the fitted curve at half-maximal effect; 0% is about no effect; nearly all actives have a fitted effect of over 75% in size
An asterisk follows results filed as active; u = inconclusive; x = no result given. Unless noted, calls follow the shape of the dose curve; as a rule, active = well fitted curve in the direction sought with a large enough effect; inconclusive = small, poorly fitted or top-dose-only effect, or another doubt; inactive = no such curve, though single readings can be large; an effect the other way counts as inactive or inconclusive.

SMILES	TRPML1 blocker	TRPV1 ag	TRHR enhancer-1	TRHR agonist-1	TRPV1 potentiator	TRPML1 ag	TRHR enhancer-2	TRHR agonist-2
N#Cc1ccc(/C=C2/C=Cc3ccccc32)cc1	x	x	x	x	x	-1	x	x
CN(CCc1cnn(C)c1)C(=O)C1CCC(=O)N(CC2CCCCC2)C1 (stereo not given)	-6	-1	66*	1	0	0	-9	-1%
O=C(c1ccc(NS(=O)(=O)c2ccccc2)cc1)N1CCCC1	10	-1	1	0	2	0	x	x
CCc1ccc2nc(/N=C(\N)NC(=O)c3ccccc3)nc(C)c2c1	-10	3	45*	0	-6	0	9	8%
N#Cc1c(N)n(CCNC(=O)c2ccccc2)c2nc3ccccc3nc12	6	-3	4	28	-2	0	-6	-1%
c1ccc(Oc2ccc(-c3ccnc4ncnn34)cc2)cc1	58	u	48*	-2	-13	5	-7	0%
CC(C)(C)OC(=O)NCc1nnc(-c2nc3ccccc3[nH]2)o1	x	x	-5	0	x	x	x	x
O=C(c1cc(-c2ccc(Br)cc2)on1)N1CCCCCC1	-6	u	-4	-1	0	0	x	x
COc1ccccc1NC1=C(Cl)C(=O)N(C2CCCCC2)C1=O	-2	10	46*	0	-7	1	10	4%
COc1cc(Cl)c(C)cc1NC(=O)c1cnc(N2CCOCC2)c2ccccc12	-30	x	4	-1	x	u	x	x
COc1ccc(CCNC(=O)CN2CCOc3ccccc32)cc1OC	12	-2	58*	0	-2	0	1	0%
Cc1ccc(CNC(=O)c2cn(C)c3ccc(S(=O)(=O)N(C)C4CCCCC4)cc3c2=O)cc1	-5	x	0	0	x	0	x	x
NC(=O)NCCCC(NC(=O)c1ccc(C#CC2(O)CCCCC2)cc1)C(=O)O (stereo not given)	0	-7	43*	0	15	0	-4	-1%
COc1ccc(Br)cc1C(=O)Nc1ccc(C(=O)NCC(C)C)cc1	2	14	46*	-2	-9	3	10	1%
CCCCc1nc2cc(C(=O)N3CCNC(=O)C3CC(=O)OC)ccc2o1 (stereo not given)	-7	-7	89*	0	24	0	0	-1%
COc1cc(/C=C/c2nc3ccccc3s2)cc(OC)c1O	-26	6	4	32*	5	8	2	u
O=C(CCC1N=C2c3ccccc3N=C(SCc3cccc(Cl)c3)N2C1=O)NCc1ccco1 (stereo not given)	2	1	49*	0	15	0	-6	u
CC(C)(C)n1ncc2c(=O)n(Cc3cccc(C#N)c3)cnc21	0	x	x	x	x	0	x	x
Cc1cccc(N2CCN(C(=O)NC3CCCCC3)CC2C)c1 (stereo not given)	-3	93*	42*	0	-7	0	-9	2%
CCc1nnc(NC(=O)C2=NN(C3CCS(=O)(=O)C3)C(=O)CC2)s1 (stereo not given)	14	-1	12	0	-3	0	x	x
Cc1cccc(NC(=O)COc2ccc(Br)cc2/C=N/O)c1	-5	-5	43*	-1	4	0	-7	2%
COC(=O)Cc1c(O)ccn(CCc2ccccc2)c1=O	5	1	51*	2	-8	0	2	5%
CCCCC(=O)N(c1ccc(C(=O)O)cc1)c1nc(-c2ccc(Cl)cc2)c(CC)s1	-12	2	63*	0	9	0	-17	u
CCOC(=O)/C(C#N)=C/c1cccc(F)c1	-15	1	9	43*	-1	1	3	7%
C=C1C(=O)O[C@H]2[C@H]1[C@@H](O)CC(=C)[C@@H]1CC(=O)[C@@H](C)[C@H]21	-21	0	52*	1	24	1	-6	1%
SMILES	TRPML1 blocker	TRPV1 ag	TRHR enhancer-1	TRHR agonist-1	TRPV1 potentiator	TRPML1 ag	TRHR enhancer-2	TRHR agonist-2
O=S(=O)(Nc1c(Br)cc(Br)c2cccnc12)C1CC1	-10	-7	-4	-3	16	1	x	x
Cc1cccc(C(=O)N2CCN=C2SCc2ccc([N+](=O)[O-])cc2)c1	38	3	1	0	23	-1	x	x
O=C(Nc1ccc(Cl)cc1Cl)c1ccc2c(=O)n3c(nc2c1)CCC3	10	-2	-5	26	7	17	2	u
CCOc1ccccc1-c1c2cc(O)c(=O)cc-2oc2cc(O)c(O)cc12	-8	u	1	31*	-41	110*	-15	0.73µM*
Cn1nnnc1SCC(=O)NNC(=O)c1ccc(F)cc1	21	-4	44*	1	6	0	-6	-1%
COc1cc(-c2nn3c(-c4cc(-c5ccccc5)n[nH]4)nnc3s2)cc(OC)c1OC	x	x	x	x	x	1	x	x
O=C(NCCc1ccccc1)[C@@H]1CC=C[C@@H]2CCN(C3CC3)C(=O)[C@@H]21	x	x	x	x	x	-1	x	x
O=C(NN=C1CCCC1)c1sc2ccccc2c1Cl	8	-4	5	1	1	1	x	x
Nn1c(N2CCCCC2)nc2ccccc21	-7	-2	71*	0	12	0	-1	4%
COc1ccc(SCCN2CCN(CCc3ccccc3)CCC2=O)cc1	-6	x	x	x	x	2	x	x
Cc1nnc(NC(=O)c2sc3nc(-c4cccs4)cc(C(F)(F)F)c3c2N)s1	19	18	2	52*	1	52*	5	u
CCN(CC)c1ccc(/C=C/c2ccccn2)cc1	x	x	x	x	x	27	x	x
S=C(NC1CCCCC1)N1CCN(c2ccccn2)CC1	16	-1	44*	0	7	0	12	-1%
CC(C)OC(=O)C(=O)NNc1ccccc1	15	-5	3	-2	21	0	x	x
N#CC1=C(N)CCC1	x	x	x	x	x	0	x	x
CCCc1cc(=O)oc2c(C)c(OCC(=O)NCCN3CCOCC3)ccc12	-6	0	54*	-1	3	0	7	-1%
O=c1[nH]cc(C#Cc2ccccc2)c2ncncc12	x	x	x	x	x	-1	x	x
O=c1ccc2cc3c4c(c2o1)CCCN4CCC3	-9	17	-5	47*	-6	u	u	21µM*
CC[N+](C)(C)c1ccc(/C=C/c2ccnc3ccccc23)cc1	x	x	x	x	x	0	x	x
C=CCN1C(=O)/C(=C/c2ccc(OCC(=O)O)cc2)S/C1=N/c1nccs1	-2	-7	13	-1	7	1	x	x

From PubChem
